Values without a mark were called inactive. The source made the active and inactive calls.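 How the source made its calls: active means compound whose curve gives half-maximal concentration under 30 µM, top-dose inhibition above a set limit, tight estimate; inactive means the rest.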
Each molecule was assayed against Integrin alpha-4 (Homo sapiens) (UniProt P13612) (assay: VLA-4 allosteric modulator potency, dose response, cell-based, U937, HUTS-21 LIBS antibody, flow cytometry (AID 449766)). Conditions: U937 cells, HUTS-21 LIBS mAb binding; series mostly up to 20 µM.
Sequence of Integrin alpha-4 (Homo sapiens) (P13612 whole entry, looked up): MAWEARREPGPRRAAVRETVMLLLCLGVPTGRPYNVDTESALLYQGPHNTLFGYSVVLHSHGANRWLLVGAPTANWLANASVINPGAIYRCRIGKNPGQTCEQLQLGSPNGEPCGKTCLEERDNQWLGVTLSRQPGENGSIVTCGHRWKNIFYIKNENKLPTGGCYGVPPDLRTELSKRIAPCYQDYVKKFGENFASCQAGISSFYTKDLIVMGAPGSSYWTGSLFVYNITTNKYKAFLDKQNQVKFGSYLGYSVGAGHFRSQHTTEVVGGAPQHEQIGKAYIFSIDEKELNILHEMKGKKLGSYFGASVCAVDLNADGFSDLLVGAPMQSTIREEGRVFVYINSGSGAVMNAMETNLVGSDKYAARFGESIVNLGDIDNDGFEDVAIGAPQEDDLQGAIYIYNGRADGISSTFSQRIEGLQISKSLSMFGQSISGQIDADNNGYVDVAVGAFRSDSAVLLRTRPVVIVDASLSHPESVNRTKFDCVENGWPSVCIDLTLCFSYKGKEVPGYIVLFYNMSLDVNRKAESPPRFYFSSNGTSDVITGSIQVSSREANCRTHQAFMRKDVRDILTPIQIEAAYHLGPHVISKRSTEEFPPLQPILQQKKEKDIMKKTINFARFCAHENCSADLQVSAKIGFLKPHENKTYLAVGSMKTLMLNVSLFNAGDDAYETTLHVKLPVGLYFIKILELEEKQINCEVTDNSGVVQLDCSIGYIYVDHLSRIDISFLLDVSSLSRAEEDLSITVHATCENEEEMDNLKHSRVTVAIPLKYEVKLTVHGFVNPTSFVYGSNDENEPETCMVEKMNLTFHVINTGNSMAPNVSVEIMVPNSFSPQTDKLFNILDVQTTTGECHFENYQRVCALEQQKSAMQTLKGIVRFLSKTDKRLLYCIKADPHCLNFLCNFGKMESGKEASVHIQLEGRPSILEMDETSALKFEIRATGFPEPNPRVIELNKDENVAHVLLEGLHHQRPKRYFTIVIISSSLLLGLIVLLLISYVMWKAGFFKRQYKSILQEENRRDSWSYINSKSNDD

SMILES | outcome | inhibition
Cc1ccc(C(=O)c2cc([N+](=O)[O-])ccc2N2CCOCC2)cc1C | inactive | 
COc1ccc(C2CC(=O)Nc3cc(OC)c(OC)cc32)cc1Br (stereo not given) | inactive | 
COCCNC(=O)/C(C#N)=C/c1ccc(C(=O)O)cc1 | inactive | 
Cc1ccc(S(=O)(=O)Nc2ccc(N(C)C)cc2)cc1 | inactive | 
CC(C)Oc1ccccc1C1CC(=O)Nc2cc3c(cc21)OCO3 (stereo not given) | inactive | 
COc1ccc(C)cc1S(=O)(=O)Nc1cccc(C)c1 | inactive | 
CCCOc1ccccc1C1CC(=O)Nc2cc3c(cc21)OCO3 (stereo not given) | inactive | 
CCOc1ccc(C(=O)c2cc([N+](=O)[O-])ccc2N2CCOCC2)cc1 | inactive | 
COCCNC(=O)/C(C#N)=C/c1c(F)cccc1Cl | inactive | 
COc1ccc(C2=Nn3c(nnc3-c3ccc(OC)cc3)SC2)cc1 | inactive | 
Cc1ccc(C(=O)c2cc([N+](=O)[O-])ccc2N2CCOCC2)c(C)c1 | inactive | 
COc1cccc(C2CC(=O)Nc3cc(OC)c(OC)cc32)c1 (stereo not given) | inactive | 
COc1cc2c(cc1OC)C(c1ccc(Br)cc1)CC(=O)N2 (stereo not given) | inactive | 
Nc1ccc(NS(=O)(=O)c2ccccc2)cc1 | inactive | 
O=C(c1ccccc1)c1cc([N+](=O)[O-])ccc1N1CCOCC1 | inactive | 
COc1cc(NC(=O)c2cc(S(=O)(=O)N3CCCCC3)ccc2N2CCOCC2)cc(OC)c1 | inactive | 
O=C(Nc1ccccc1Cl)c1cc(S(=O)(=O)N2CCCCC2)ccc1N1CCOCC1 |  | -7.81% [at 0.25 µM]
O=C(Nc1ccc(OC(F)F)cc1)c1cc(S(=O)(=O)N2CCCCC2)ccc1N1CCOCC1 | inactive | 

SMILES | outcome | inhibition
CCOc1cccc(C2CC(=O)Nc3cc(OC)c(OC)cc32)c1 (stereo not given) | inactive | 
CCOCCCNC(=O)/C(C#N)=C/c1cc(Br)c(O)c(Br)c1 | inactive | 
Cc1ccc(C)c(NC(=O)c2cc(S(=O)(=O)N3CCCCC3)ccc2N2CCOCC2)c1 | inactive | 
CCCCNC(=O)/C(C#N)=C/c1ccc(C(=O)OC)cc1 | inactive | 
COc1ccc(-c2sc3ccccc3c2-c2ccc(OCCN3CCOCC3)cc2)cc1 | inactive | 
COc1ccc(-c2sc3cc4c(cc3c2-c2ccc(OCCN3CCOCC3)cc2)OCO4)cc1 | inactive | 
CCCCN1C(=O)C(=O)c2cc(Cl)ccc21 | inactive | 
COc1ccccc1-c1sc2cc3c(cc2c1-c1ccc(OCCN2CCCCC2)cc1)OCO3 | inactive | 
COC(=O)[C@@H]1[C@@H](C#N)C2(c3ccccc3-c3ccccc32)N(c2ccc(Cl)cc2)N1C#N | inactive | 
Nc1cc(S(=O)(=O)Nc2ccc(Br)cc2)ccc1Cl | inactive | 
Cc1ccc(NS(=O)(=O)c2ccc(-c3cnc(C4CC4)o3)cc2)c(C)c1 | inactive | 
O=C(Oc1ccc(F)cc1C(=O)/C=C/c1cccs1)c1cccc([N+](=O)[O-])c1 | inactive | 
COc1cccc(-c2sc3ccc(OC)cc3c2-c2ccc(OCCN3CCCC3)cc2)c1 | inactive | 
COCCNC(=O)/C(C#N)=C/c1cccc(/C=C(\C#N)C(=O)NCCOC)c1 | inactive | 
COc1ccc(S(=O)(=O)Nc2c(F)cccc2F)cc1 | inactive | 
CCOc1ccc(S(=O)(=O)Nc2cc(OC)ccc2OC)cc1 |  | -4.93% [at 0.74 µM]
Nc1cccc(S(=O)(=O)Nc2ccccc2)c1 | inactive | 
